Shown are actives, neighbours in structure and some others; about 13% of the full set was active somewhere.
HCMV inh: inhibitors of human cytomegalovirus; activity change, negative = inhibition, % at 57.5 µM; HFF cells, HCMV-luciferase reporter, 72 h; active compounds read low; AID 1259415; 410,000 compounds, 4.5% hits; in the data active = activity change below about -60%; inconclusive = no clear call, values can overlap the other calls; inactive = above about -39%
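Two compound doses tested in HFFs infected with HCMV-luciferase, MOI 1 PFU/cell, 72 h at 37C. Lysate luminescence read with OneGlo; data normalized against buffer-only and 10uM Salinomycin inhibitor controls.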
Pf growth 48h: P. falciparum growth inhibition at 48 hours (one generation); P. falciparum luciferase growth in erythrocytes, 48 h; Potency, µM (highest dose often 28.7 µM), inactives show at the highest dose activity change, negative = inhibition, hits mostly inhibitors; 310,000 compounds, 5.9% hits; also: potency is read from the fitted curve at half-maximal effect
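A one-generation exposure of luciferase-tagged malaria parasites in RPMI 1640/Albumax erythrocyte culture, 37 C and 5% CO2. Inhibition is inferred from decreased luminescence after adding detection reagent.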
Pf growth 96h: P. falciparum growth inhibition at 96 hour, primary screen for plastid delayed-death inhibitors; 320,000 compounds, 6.9% hits; Potency, µM (titrated, usually from 28.7 µM), for inactives: at the top dose activity change, negative = inhibition, most hits filed as inhibitors; P. falciparum luciferase reporter growth, 96 h; AID 504834; also: potency is read from the fitted curve at half-maximal effect
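Delayed-death screen, second-generation endpoint: infected erythrocytes, 2% hematocrit, 0.05% parasitemia final; 96 hours at 37 C, 5% CO2; luciferase detection reagent; luminescence decrease equals reduced growth.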
HCV inh: inhibitors of hepatitis C virus infection; Huh7.5.1 HCVcc-Cre infection, luciferase reporter, 44 h; Potency, µM (series often up to 41.8 µM), for the others: top-dose activity change, negative = inhibition, most hits filed as inhibitors; 340,000 compounds, 3.4% hits; AID 651820; also: potency is read from the fitted curve at half-maximal effect
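1,000 cells/well; 4 h culture; + compound; + HCVcc-Cre (~0.5 moi); 44 h; luciferase substrate, RT 15 min; read 15 sec.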
Starred values were filed as active, the others as inactive; ? = inconclusive; nt = not tested or not shown; ! = a repeat was not active; [ ] = dose if it differs, or a comment. Unless noted, calls follow the shape of the dose curve; as a rule, active = well fitted inhibition curve with a large enough effect; inconclusive = small, poorly fitted or top-dose-only effect, or another doubt; inactive = no such curve, though single readings can be large or run the other way. % is scaled to controls: 0 for no effect and ±100 for the full control effect.

SMILES	HCMV inh	Pf growth 48h	Pf growth 96h	HCV inh
Cc1cccc(NC(=S)N=Nc2c(O)n(C)c3ccc(S(=O)(=O)N4CCOCC4)cc23)c1	48	8.3µM*	2.3µM*	1.6µM*!
Brc1ccccc1C1=Nn2c(nnc2-c2ccco2)SC1	25	2%	0%	-4%
Cc1ccc(C(=O)NCC(c2cccs2)S(=O)(=O)c2cccs2)cc1 (configuration not stated)	37	nt	nt	nt
CN(C)c1ccc(CNC(=O)c2cccc(NC(=O)N3CCSc4ncccc43)c2)cc1	-6	nt	nt	nt
CCOC(=O)CC(NC(=O)CCc1c(C)nc2c(c1C)c(=O)n(C)c(=O)n2C)c1ccc(OCC)c(OC)c1 (configuration not stated)	-11	nt	nt	nt
COc1ccc(/C(C)=N/Nc2ccc(C(=O)O)cc2)cc1OC	21	256%	225%	4%
CCn1cc(/C=C/C(=O)Nc2ccn(Cc3c(F)c(F)cc(F)c3F)n2)cn1	-70*	?	13µM*	?
COCCN(C(=O)CC1C(=O)NCCN1CC(c1ccccc1)c1ccccc1)C(C)C (configuration not stated)	?	?	10µM*	10%
Cc1ccc2oc(=O)c3cnn(CC(=O)N(C)c4ccc(F)cc4)c3c2c1	3	nt	nt	nt
N#Cc1cc2c(nc1SCC(=O)Nc1ccc(C(F)(F)F)cc1)C1CCN2CC1	-75*	nt	nt	nt
Cc1nn(-c2ccccc2)c(C)c1NC(=O)COC(=O)c1cc(Br)ccc1O	-11	-7%	3%	14%
Cc1cc2ncn(CCOc3ccccc3C#N)c2cc1C	34	?	13µM*	-30%
O=C1C(Cl)=C(NCCN2CCCCC2)C(=O)c2ccccc21	nt	-27%	?	7.9µM*
Cc1ccc(SC(C)C(=O)Nc2ccccc2-c2ccccc2)cc1 (configuration not stated)	?	-18%	13µM*	?
Cc1ccc(C(=O)NCCCNC(=O)c2ccccn2)cc1	18	5%	26%	8%
O=C(COc1cccc2c1CCN(Cc1ccc(Br)cc1)C2=O)N1CCOCC1	-24	?	?	11µM*
C[C@@H]1COC(=O)[C@H](Cc2ccc(F)cc2)CC/C=C/C[C@@H](CC(=O)N[C@@H](CO)Cc2ccccc2)C(=O)N1	10	nt	nt	3%
Cc1ccc(NC(=O)c2ccc(S(=O)(=O)N3CCOCC3)cc2)cc1	?	-18%	-17%	8%
COc1ccc(NC(=O)c2ccc(CN3CCc4ccccc4C3)cc2)cc1OC	-64*	-53%	?	13µM*
Fc1cccc(-c2cc3nc(-c4ccccc4)cc(N4CCC5(CC4)OCCO5)n3n2)c1	-8	8.3µM*	-17%	-27%
Cc1ccc(C)c(N2CCN(C(=O)c3c(C)oc4nc(C)nc(N5CCOCC5)c34)CC2)c1	-34	nt	nt	nt
COc1cccc(N2CC(NC(=O)C(c3ccccc3)c3ccccc3)CC2=O)c1 (configuration not stated)	-23	nt	nt	nt
Cc1c(C(=O)NCc2ccc(Cl)c(Cl)c2)sc(=O)n1Cc1ccc(S(C)(=O)=O)cc1	-80*	nt	nt	nt
CC(Oc1ccc(F)cc1)C(=O)Oc1ccc(N(C)S(=O)(=O)c2ccccc2)cc1 (configuration not stated)	-12	0%	-6%	34%
CN(CCO)C(=O)c1nc[nH]c1C(=O)N1CCN(c2ccccc2)CC1	-3	nt	nt	nt
SMILES	HCMV inh	Pf growth 48h	Pf growth 96h	HCV inh
CN(C)c1ccc(NC(=O)Cn2nnc3sc4c(c3c2=O)CCC(C(C)(C)C)C4)cc1 (configuration not stated)	-3	nt	nt	nt
CCOC(=O)Cn1c2c(c(=N)c3ccccc31)CCC2	5	?	0.37µM*	-2%
CN1CCN(C(=S)c2ccc(Br)cc2)CC1	6	-3%	?	2%
COc1ccc(CNC(=O)N2CC3ON=C(c4ccccc4C)C3C2)cc1 (configuration not stated)	-31	nt	nt	nt
CCn1cc(C(=O)OCC(=O)Nc2ccc(C)c(Cl)c2)c(=O)c2ccc(C)nc21	9	nt	nt	nt
COC(=O)C1=C(c2ccc(F)cc2OCc2ccccc2)C[C@@H]2CC[C@H]1N2C(=O)NCc1ccc(OC)cc1	-24	13µM*	?	?
C=CCNC(=O)C1CCN(c2nc(C)cc(-c3ccccc3)n2)CC1	50	?	-21%[5.75 µM]	2.8µM*
CN(C)c1oc(/C=C/c2ccc(F)cc2)nc1C#N	47	nt	nt	nt
O=C(NCc1ccc2c(c1)CCN2C(=O)c1ccc(F)cc1)c1cc2ccccc2[nH]1	21	nt	nt	nt
Cc1cc(C)c(NC2=NCCS2)cc1C	-89*	nt	nt	nt
c1ccc2c(NCC3CCCO3)nc(N3CCOCC3)nc2c1 (configuration not stated)	-7	13%	11%	3%
O=C(Nc1ccncc1)Nc1ccc(F)c(Cl)c1	2	3.3µM*	20%	3%
CS(=O)(=O)NCCNc1ncc(C(F)(F)F)cc1Cl	?	?	40%	-13%
Cn1c(=O)c2cc(NC(=O)NCc3ccc(F)cc3)ccc2n1C/C=C/c1ccccc1	-63*	nt	nt	nt
O=C(c1ccc(Cl)cc1)C1CCCN(Cc2cccc3ncccc23)C1 (configuration not stated)	0	?	?	7.9µM*
COc1ccc(OC)c(CNS(=O)(=O)c2cc(-c3onc(C)c3C)ccc2C)c1	-4	nt	nt	nt
CCN1C(=O)c2ccccc2Sc2ccc(C(=O)NC(C)C)cc21	-101*	-11%	30%	7%
COCCCNc1nc2nonc2nc1N1CCC(C(C)N2CCOCC2)CC1 (configuration not stated)	9	-3%	110%	-7%
CSc1nnc(-c2sc3cc(C(F)(F)F)cnc3c2-c2ccccc2)n1C	?	nt	6.6µM*	?
FC(F)(F)c1ccccc1NC(=S)Nc1cccc(Cl)c1	-76*	-9%[5.75 µM]	?	24%
CN1CCN(P(=O)(c2ccccc2)c2nc3ccccc3s2)CC1 (configuration not stated)	23	1%	13µM*	13%
COc1cccc(O)c1CN1CCCC(C(=O)c2ccccc2SC)C1 (configuration not stated)	26	?	0%	?
Cc1ccc2c(=O)cc(C(=O)Nc3nnc(CC(C)C)s3)oc2c1C	9	nt	nt	nt
CC(=O)c1cccc(NC(=O)CN2C(=O)CC(c3ccc(C)cc3C)=Nc3ccccc32)c1	30	nt	nt	nt
C[C@@]12C(=O)N(Cc3ccc(Cl)cc3)CC(=O)N1[C@H]1c3ccccc3OC[C@@H]1[C@@H]2c1ccccc1	14	?	?	?
CCOC(=O)C1=C(C)NC(=S)NC1c1ccc(-c2cccc(Cl)c2C)o1 (configuration not stated)	-9	?	1%	6.3µM*
CCN(CC)c1nc(N)c2c(N)nc3c(c2c1C#N)CC(c1ccccc1)O3 (configuration not stated)	-34	2.3µM*	nt	?
CC(=O)c1cccc(NC(=O)Cn2c(=O)oc3cc(S(=O)(=O)NC4CCCC4)ccc32)c1	7	nt	nt	nt
